Screening results: PubChem, Fisher Drug Discovery Resource Center
The full list was thinned out, with hits kept by preference.
mcGAS MS inh: mouse cGAS inhibition by mass spec | AID 1259397 | inhibition, % at 12.5 µM | recombinant mouse cGAS, cGAMP by RapidFire MS | 0.18% of 130,000 active;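 active = inhibition of cGAS enzyme activity at or above 60%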;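 note: enzyme stimulated by 45 bp dsDNA with ATP and GTP substrates; cGAMP share of summed cGAMP plus half ATP and half GTP signals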
Target sequence (Q8C6L5 whole entry, looked up): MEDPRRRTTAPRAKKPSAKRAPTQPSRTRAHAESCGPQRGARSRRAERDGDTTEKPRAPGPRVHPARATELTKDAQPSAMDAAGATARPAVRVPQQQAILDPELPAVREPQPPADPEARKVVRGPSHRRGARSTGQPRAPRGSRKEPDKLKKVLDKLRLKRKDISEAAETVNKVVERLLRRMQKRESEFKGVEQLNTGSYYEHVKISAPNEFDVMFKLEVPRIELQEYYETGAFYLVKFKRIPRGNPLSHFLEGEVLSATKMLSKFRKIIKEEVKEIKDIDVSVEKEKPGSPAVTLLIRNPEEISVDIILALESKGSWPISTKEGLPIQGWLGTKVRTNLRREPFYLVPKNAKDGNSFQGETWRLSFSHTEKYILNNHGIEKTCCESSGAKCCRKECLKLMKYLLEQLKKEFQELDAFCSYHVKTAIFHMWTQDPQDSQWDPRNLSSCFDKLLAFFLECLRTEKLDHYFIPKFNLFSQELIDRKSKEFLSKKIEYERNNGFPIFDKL
* hit, by the source's call; ! = not confirmed by another sample.

SMILES | mcGAS MS inh
Cc1cc(O)ccc1C(=O)O | -1
O=C(CSCc1ccccc1Cl)NCc1ccc2c(c1)OCO2 | -13
O=C(CCc1cccnc1)Nc1cnc2n1CCCC2 | -6
CC(C)(O)CCOc1ccccc1S(=O)(=O)C(F)(F)F | 72*
Nc1nc2ncc(CNc3ccc(C(=O)N[C@@H](CCC(=O)O)C(=O)O)cc3)nc2c(=O)[nH]1 | 82*!
O=c1c(=Cc2ccccc2I)sc2nc3ccccc3n12 | -3
CS(=O)(=O)N1CCC2(CC1)NCCc1[nH]cnc12 | 2
O=C(NCc1cnc2ccccn12)C1CCC(=O)N(CCc2cccc(F)c2)C1 (configuration not stated) | -1
CCOCCn1c2c(=O)n(C)c(=O)n(C)c2n2c(-c3ccc(OC)cc3)nnc12 | -2
CSc1c(C#N)c(SCC(=O)c2cc3ccccc3oc2=O)[nH]c(=O)c1C#N | 94*
N#CC(=Cc1ccc(O)c(O)c1)c1nnc2n1CCCCC2 | -1
CC1(C)Cc2cc(CNC(=O)c3cn4c(n3)CNCC4)ccc2O1 | -24
O=C(c1n[nH]c(=O)c2ccccc12)N1CCN(S(=O)(=O)c2cccc(Cl)c2)CC1 | 87*
Cc1nc(C(C)C)ncc1C(=O)N1Cc2cnc(-c3ccccc3)nc2C1 | -28
N#CCSc1nc(N)c(C#N)c(-c2ccc(O)cc2)c1C#N | -9
CSC(C)CCN1CCC(OCc2cccnc2)CC1 (configuration not stated) | -8
CN1CCN(CCCN(C)C(=O)NCc2ccc(Cl)cc2)CC1 | -8
NC(=O)CC1CCCCN1C(=O)CNc1cccc(C(F)(F)F)c1 (configuration not stated) | -5
Cc1cccc(Cn2nc(-c3cc(C)ccc3C)ccc2=O)c1 | -10
CCN(CC)CCCC(C)Nc1c2ccc(Cl)cc2nc2ccc(OC)cc12 (configuration not stated) | 68*!
Cc1noc(C)c1C(=O)OCC(=O)c1cc(C)n(-c2nccs2)c1C | -4
Oc1c(Br)cc(C=NNc2ccccn2)cc1Br | 74*
Cc1cc(C(=O)NNC(=O)CCNC(=O)c2ccco2)c(C)o1 | -7
COc1ccc(Cl)cc1CN1C(=O)CON=C1c1ncccc1C | -2
O=C1C(=O)N(C2CCCC2)C(=O)N1CN1CCN(Cc2ccc3c(c2)OCO3)CC1 | -8
SMILES | mcGAS MS inh
Cn1c(=O)c2c(SCC(=O)Nc3nccs3)nc(-c3ccc(F)cc3)nc2n(C)c1=O | 5
CCc1nc(C2CN(C(=O)c3cnc4n[nH]c(C)c4c3)CCO2)n[nH]1 (configuration not stated) | -12
CC=CC(=O)OCC(=O)c1[nH]c(C)c(C(=O)OCC)c1C | -3
COC(=O)c1cc(C2CC2)nc2c1c(-c1cccs1)nn2C1CCS(=O)(=O)C1 (configuration not stated) | -8
O=C(NCCc1cnn(-c2ccccc2)c1)[C@@H]1C[C@@H]2C=C[C@H]1C2 | -17
Cc1cccc(N2CCCn3c2nc2c3c(=O)n(CCN3CCOCC3)c(=O)n2C)c1C | -7
CC(=O)C1(C)N(O)C(C)(C)C(c2ccc(Cl)cc2)=[N+]1[O-] (configuration not stated) | -1
O=[N+]([O-])c1ccc(CS(=O)c2nc(C(F)(F)F)cc(C(F)(F)F)n2)cc1 (configuration not stated) | -31
O=C(COc1ccc(C=C2C(=O)OC3(CCCCC3)OC2=O)cc1)Nc1ccccc1 | 0
CCCCc1nc(CN2CCCN(Cc3nccn3C)CC2)no1 | -28
COc1ccc(-c2ccc(/C=C3\SC(=S)NC3=O)o2)c([N+](=O)[O-])c1 | 65*
CN(Cc1ccc(-c2nc(-c3ccncc3)cc(=O)[nH]2)cc1)Cc1ccoc1 | -19
Cc1ccc2n1CCn1cc(-c3ccccc3)cc1-2 | 77*
COc1ccc(OC)c(CNCc2c(C)nc3ccccn23)c1 | -3
NC(=O)c1cc(S(=O)(=O)NC2CCCCC2)cs1 | -5
CC(C)c1ccc(C(=O)N2CCn3c(nnc3C(=O)N(C)C)C2)cc1 | -4
CC1C(c2ccc(Cl)cc2)=[N+]([O-])C(C)(c2ccccc2)N1O (configuration not stated) | -8
COCCn1cc(NC(=O)Nc2ccc(F)cc2F)c2ccccc21 | -6
S=c1nccc(-c2ccccc2)[nH]1 | 74*
COCCN(C(=O)CN1CCN(S(=O)(=O)c2ccc3c(c2)OCCCO3)CC1)C1=CCCCC1 | 3
CCCCCn1c(=S)[nH]c2sc3c(c2c1=O)CCC3 | 1
c1ccc(-c2cnn(CCOCC3CCCO3)c2)cc1 (configuration not stated) | 2
CCCN(Cc1ccc(C#N)cc1)Cn1ncn(C2CC2)c1=S | -5
COc1ccc2[nH]c(-c3nn4c(C(C)C)nnc4s3)cc2c1 | -4
CS(=O)(=O)C(C#N)=Cc1ccc(Cl)cc1 | 8
SMILES | mcGAS MS inh
CCN(Cc1ccncc1)C1CCCN(C(=O)Cn2cc(C)c(=O)[nH]c2=O)C1 (configuration not stated) | 0
CC1CCCC(NN2CCN(C)CC2)C1 (configuration not stated) | 0
O=C(Nc1n[nH]c(=S)s1)c1ccco1 | 27
Cc1ccc(-c2cc(C(=O)Nc3cnn(C45CC6CC(CC(C6)C4)C5)c3)no2)cc1 | 6
c1ccc(-n2nnnc2N2CCCC(Nc3ccc4c(c3)OCCO4)C2)cc1 (configuration not stated) | 8
Cc1nc2n(n1)C(=O)C(C(c1ccccc1)N1CCC(C(N)=O)CC1)S2 (configuration not stated) | -6
COc1ccc(Cn2c(C3CCCCC3)nc3oc4ccccc4c(=O)c3c2=O)cc1 | -10
CN1CCCC1C(=O)NCc1ccc(OC(F)F)cc1 (configuration not stated) | -8
CCCCN(CCO)Cc1nc(-c2cccc(OC)c2)no1 | 15
Cc1ccc(C(=O)Nc2nc(-c3cc4cc(Cl)ccc4oc3=O)cs2)cc1 | -7
CCc1ccc(N2CCC(NS(=O)(=O)CC)CC2)cc1 | -9
CCCC(C)(NC(=O)c1cccc(Cl)c1Cl)C(=O)OC (configuration not stated) | -4
O=C(Nc1ccc(CC(=O)N2CCC(O)CC2)cc1)c1cc(Cl)ccc1Cl | -3
O=C1CN(c2ccc(C(=O)N3CCCN(c4ncccn4)CC3)cn2)CCN1 | -7
CCCNC(=O)C1(C)CCN(CCC(=O)c2ccc(Br)cc2)C1 (configuration not stated) | 64*
O=C1C=CC(=O)N1c1cc(Cl)cc(Cl)c1 | 67*
CCOC(=O)c1nn(-c2ccccc2)c(=O)cc1OCC(=O)NCc1ccc(C)cc1 | 0
CC1=C(c2ccccc2)[N+](=O)C2(CCCC2)N1[O-] | 64*
CCOC(=O)C(N)CSc1nc(-c2cnn(C)c2)cc(C(F)(F)F)n1 (configuration not stated) | 31
CC(=O)OCc1ccc(-c2nc(-c3ccccc3)c(C)[nH]2)o1 | -8
Cn1c(-c2ccc(CN3CCn4cncc4C3)o2)nc2ccccc21 | -16
O=C(CN1CCOc2ccccc2C1)NCCS(=O)(=O)N1CCCC1 | 71*
NC(Cc1ccc(C(F)(F)F)cc1)c1csc(Nc2cnccn2)n1 (configuration not stated) | -8
O=S(=O)(CC1CCCO1)Nc1ccc(N2CCCC2)c(Cl)c1 (configuration not stated) | -22
CN1C[N+]([O-])=C(c2ccccc2)C1(C)C | -9
